Test results published in PubChem BioAssay (NCATS).
Inconclusive results are not listed. A call without a number means that no potency is given here. Some compounds were tested as several samples or in several runs, with calls that do not always agree. Calls of active or inactive are those of the source. Calls follow the shape of the dose curve; as a rule, active = well fitted activation curve with a large enough effect in the main read-out, with a control signal flat (not every such curve was filed as active); inconclusive = small, poorly fitted or top-dose-only effect, or effect the other way, or a change in a side signal; inactive = flat fitted curve, though single readings scatter.

biological target: 3',5'-cyclic-AMP phosphodiesterase 4B (Homo sapiens) (UniProt Q07343); experiment: qHTS Assay for Inhibitors of PDE-IV (AID 607); settings: HEK293 ACTOne CNG channel cells, membrane potential fluorescence; series mostly up to 22.9 µM
How it was run: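 Cell-based read-out of cAMP via a modified cyclic nucleotide-gated channel and membrane potential dye (535/590 nm) in HEK293 cells expressing PDE4 endogenously. Compounds tested up to 22.9 uM final; 100 uM RO 20-1724 reference.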
Potency is read from the fitted curve at half-maximal effect.

3',5'-cyclic-AMP phosphodiesterase 4B (Homo sapiens), sequence (Q07343 whole entry, looked up): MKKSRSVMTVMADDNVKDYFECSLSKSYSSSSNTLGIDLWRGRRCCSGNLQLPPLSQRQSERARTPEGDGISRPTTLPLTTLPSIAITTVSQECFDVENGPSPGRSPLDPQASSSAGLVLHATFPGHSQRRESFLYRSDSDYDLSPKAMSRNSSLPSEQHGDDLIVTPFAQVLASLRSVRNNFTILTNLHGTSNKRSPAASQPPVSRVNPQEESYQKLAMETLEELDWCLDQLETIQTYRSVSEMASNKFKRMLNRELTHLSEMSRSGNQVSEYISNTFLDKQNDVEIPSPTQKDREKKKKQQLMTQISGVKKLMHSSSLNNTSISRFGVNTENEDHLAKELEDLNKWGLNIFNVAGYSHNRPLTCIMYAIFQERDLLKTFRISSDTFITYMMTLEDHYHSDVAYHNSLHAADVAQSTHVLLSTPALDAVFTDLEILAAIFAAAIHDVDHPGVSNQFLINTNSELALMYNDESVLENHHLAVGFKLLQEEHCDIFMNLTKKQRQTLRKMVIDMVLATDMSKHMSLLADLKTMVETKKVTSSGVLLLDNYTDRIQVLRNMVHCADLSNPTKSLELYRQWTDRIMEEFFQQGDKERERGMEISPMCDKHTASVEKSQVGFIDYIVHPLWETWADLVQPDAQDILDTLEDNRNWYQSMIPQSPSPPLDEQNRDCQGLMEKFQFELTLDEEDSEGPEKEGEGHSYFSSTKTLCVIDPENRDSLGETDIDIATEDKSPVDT

Compound | Potency
Fc1ccc(CN(C2=NCCN2)c2c(Cl)cccc2Cl)cc1 | inactive
Cc1nc(N=Nc2ccc(S(=O)(=O)O)cc2S(=O)(=O)O)c(COP(=O)(O)O)c(C=O)c1O | inactive
NC1(C(=O)O)CC1 | inactive
CCCOC(=O)c1c(-c2ccccc2)nc(CC)c(C(=O)SCC)c1CCC | inactive
NCCS(=O)O | inactive
S=C(S)N1CCCC1 | inactive
O=c1[nH]c2cc(Cl)ccc2c(O)c1-c1ccc(Oc2ccccc2)cc1 | inactive
Nc1ccc2c3c(cccc13)C(=O)NC2=O | inactive
CCCn1c(=O)c2[nH]c(C3CCCC3)nc2n(CCC)c1=O | 5.01 µM (active) and inactive
COc1ccc2c(c1)c(CC(=O)O)c(C)n2Cc1ccc(Cl)cc1 | inactive
COc1cc(/C=C(\C#N)C(=O)c2ccc(O)c(O)c2)cc(I)c1O | inactive
CC(C)NC[C@H](O)COc1ccc(CC(N)=O)cc1 | inactive
O=C(O)C1CCNCC1 | inactive
O=C(c1ccc2c(c1)OCCO2)N1CCCCC1 | inactive
CCCCCC[C@@H]([C@@H](C)O)n1cnc2c(N)ncnc21 | inactive
Nc1nc2ccc(Cl)cc2c2nc(-c3ccco3)nn12 | inactive
Nc1ncnc2c1ncn2C1CCCC1 | inactive
C=C1C(=O)O[C@@H]2[C@H]3O[C@]3(C)CCC=C(C)CC[C@@H]12 | inactive
CCCc1c(OCCCOc2ccc(OCC(=O)O)cc2)ccc(C(C)=O)c1O | inactive

Compound | Potency
O=S(=O)(c1cccc2c(Cl)cccc12)N1CCCNCC1 | inactive
Oc1ccc(Cn2cc[nH]c2=S)cc1 | inactive
N[C@H](C(=O)O)[C@H](O)C(=O)O | inactive
Cn1c(=O)[nH]c2ncn(C)c2c1=O | inactive
N#C/C(=C\c1ccc(O)c(O)c1)C(=O)NCCCNC(=O)/C(C#N)=C/c1ccc(O)c(O)c1 | inactive
CCCn1c(=O)c(C)cn2nc(N)nc12 | 151 nM (active)
COc1cc(CNC(=O)CCCCCCC(C)C)ccc1O | inactive
NOCC(=O)O | inactive
CCCCCCCC/C=C\CCCCCCCC(=O)NCCc1ccc(O)c(O)c1 | inactive
CC(C)(CO)Cc1cc(C(C)(C)C)c(O)c(C(C)(C)C)c1 | inactive
NC1(C(=O)O)CCCCC1 | inactive
CCN1C(=O)C=CC1=O | inactive
c1ccc2nc(C3=NCCN3)ccc2c1 | inactive
CCCCCCCCCCC/C=C\C(C)(C)/C=C\CCCC(=O)O | inactive
CNC(=O)c1cc2c(cn1)[nH]c1ccccc12 | inactive
COc1cc2c(CCNC(C)=O)c[nH]c2cc1O | inactive
NCCCNCCCCNCCCN | inactive
Nc1ncnc2c1c(-c1ccc(Oc3ccccc3)cc1)cn2C1CCCC1 | inactive
